The source of these data is PubChem BioAssay (NCATS).

Molecules are shown by their SMILES. Records with an inconclusive call do not appear. Activity calls are given as the source filed them. Calls follow the shape of the dose curve; as a rule, active = well fitted inhibition curve with a large enough effect; inconclusive = small, poorly fitted or top-dose-only effect; inactive = flat fitted curve, though single readings scatter.

Common to all, as to experiment: qHTS profiling for inhibitors of Plasmodium falciparum proliferation (AID 504749); also: nearly all actives have a fitted effect of over 60% in size
Holding throughout (conditions): P. falciparum in erythrocytes, SYBR Green DNA, 72 h; series mostly up to 28.7 µM
Background: qHTS replaces the single test concentration by a dilution series.

One assay deals with CP250. The method in brief: (§1)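 Fluorescence of SYBR Green-bound parasite DNA, read at 485/535 nm, served as the growth measure. Infected erythrocytes were cultured with compound 72 h; artemisinin (0.29 uM) and DMSO wells defined the normalization range.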
The next assay deals with CP256. In short, it runs like this:
as §1

A further assay relates to CP266. The method in brief: as §1
The subject of another assay is CP269. The method in brief: as §1
In the next assay the test system is CP315. The method in brief:
as §1

Another assay relates to DIV17. The method in brief: as §1
The subject of the next assay is CP252. In short, it runs like this: as §1
A further assay relates to CP260. In short, it runs like this:
as §1

The next assay concerns CP265. In short, it runs like this: as §1
A further assay concerns CP268. In short, it runs like this: as §1
Another assay deals with CP286. The method in brief:
as §1

A further assay concerns CP291. The method in brief:
as §1

The test system of another assay is CP297. The method in brief:
as §1

Another assay has as its system CP305. In short, it runs like this:
as §1

Another assay has as its system CP325. The method in brief:
as §1

The subject of a further assay is CP329. The method in brief:
as §1

For another assay, the system named is CP335. In short, it runs like this: as §1
A further assay concerns DFO2036. In short, it runs like this:
as §1

The next assay concerns DIV14. The method in brief: as §1
Another assay relates to CP262. The method in brief: as §1
Potency is read from the fitted curve at half-maximal effect.

With `CN1CCCC(=C(c2cccs2)c2cccs2)C1`, the Potency entry with CP250, with CP256, in the assay with CP266, in the assay with CP269 and with CP315 was “inactive” in each case. Besides, the Potency with DIV17 was 6.75 µM (active).
For the compound `C[CH2][Hg][S]c1ccccc1C(=O)O`, the Potency in the assay with CP250 is 3.55 µM (active); in the assay on CP252, 3.16 µM (active); in the assay on CP256, 3.16 µM (active); with CP260, 1 µM (active); in the assay on CP265, 1.41 µM (active); with CP266, 4.26 µM (active). The Potency with CP268 is 3.79 µM (active); in the assay with CP269, 1.69 µM (active); with CP286 it was 1.41 µM (active); in the assay on CP291, 3.79 µM (active); in the assay on CP297, 1.69 µM (active); in the assay with CP305, 3.79 µM (active). The Potency in the assay with CP315 is 4.26 µM (active); in the assay on CP325, 1.69 µM (active); in the assay on CP329, 1.69 µM (active); in the assay with CP335, 1.35 µM (active); with DFO2036, 2 µM (active); in the assay on DIV14, 1.9 µM (active). Moreover, in the assay with DIV17, the Potency is 1.51 µM (active).
For the compound `O=C(CS(=O)C(c1ccccc1)c1ccccc1)NO` (stereo not given), the Potency entry in the assay on CP250, in the assay with CP252, in the assay with CP256, with CP262, in the assay with CP265 and with CP266 was “inactive” throughout. The Potency entry in the assay with CP268, in the assay with CP269, in the assay with CP286, with CP291, with CP297 and in the assay with CP305 was “inactive” each time. The Potency entry in the assay on CP315, in the assay on CP325, in the assay with CP329, in the assay with CP335, in the assay with DFO2036 and in the assay on DIV14 was “inactive” throughout. Further, in the assay on DIV17, the Potency entry was “inactive”.
On to `C[C@H]1CC[C@@H]2[C@@H](C)[C@H]3[C@H](C[C@H]4[C@@H]5CC=C6CC(O[C@@H]7O[C@H](CO)[C@H](O)[C@H](O[C@@H]8O[C@H](CO)[C@@H](O)[C@H](O)[C@H]8O)[C@H]7O[C@H]7O[C@@H](C)[C@H](O)[C@@H](O)[C@H]7O)CC[C@]6(C)[C@H]5CC[C@]34C)N2C1` (stereo not given in full), for which the Potency result with CP250, in the assay on CP252, with CP260, in the assay on CP262, with CP265 and in the assay on CP266 was “inactive” in each case. For the same compound, the Potency result in the assay on CP268, with CP269, with CP286, in the assay on CP291, in the assay with CP297 and with CP305 was “inactive” each time. Moreover, the Potency entry in the assay on CP315, with CP325, with CP329, in the assay on CP335, in the assay on DFO2036 and with DIV14 was “inactive” in each case. Moreover, in the assay on DIV17, the Potency result is “inactive”.
As for `OC(c1ccccc1)(c1ccccc1)C1CN2CCC1CC2` (stereo not given), the Potency entry with CP250, in the assay on CP252, in the assay with CP256, in the assay with CP262, in the assay with CP265 and in the assay with CP268 was “inactive” throughout. For the same compound, the Potency entry with CP269, in the assay with CP286, in the assay on CP291, in the assay with CP305, in the assay on CP315 and in the assay with CP325 was “inactive” each time. Also, the Potency entry with CP329 and in the assay with DFO2036 was “inactive” each time. Also, the Potency in the assay on DIV17 is 3.79 µM (active).
Take `CCC1(c2ccccc2)C(=O)NC(=O)N(C)C1=O` (stereo not given): the Potency result in the assay with CP250, in the assay on CP252, with CP256, in the assay with CP262, with CP266 and in the assay on CP268 was “inactive” in each case. For the same compound, the Potency entry with CP286, in the assay on CP291, in the assay on CP297, in the assay on CP315, with CP325 and with CP329 was “inactive” throughout. Further, the Potency result in the assay with DFO2036 is “inactive”.
Take `C[C@@H](Cc1ccccc1)NCCC(c1ccccc1)c1ccccc1`: the Potency entry with CP252, in the assay with CP315, with CP325, with CP329 and in the assay on DFO2036 was “inactive” in each case. Also, the figures for the Potency with DIV14 and in the assay on DIV17 were 3.22 µM (active) and 2.56 µM (active), respectively.
In the case of `[N-]=[N+]=CC(=O)OCC(N)C(=O)O` (stereo not given), the Potency result in the assay on CP250, in the assay on CP252, in the assay on CP256, in the assay with CP262, in the assay with CP265 and with CP266 was “inactive” in each case. For the same compound, the Potency entry in the assay with CP268, with CP269, in the assay on CP286, in the assay with CP291, in the assay on CP297 and with CP305 was “inactive” throughout. For the same compound, the Potency result in the assay on CP315, in the assay with CP325, with CP329, in the assay on CP335, in the assay with DFO2036 and in the assay with DIV14 was “inactive” in each case. Besides, the Potency entry in the assay on DIV17 is “inactive”.
Consider `COc1ccc2c(c1OC)C(=O)OC2C1c2cc3c(cc2CCN1C)OCO3` (stereo not given), for which the Potency entry in the assay with CP250, in the assay on CP252, in the assay with CP256, in the assay on CP260, in the assay on CP265 and with CP286 was “inactive” each time. Besides, the Potency result with DFO2036 is “inactive”.
Consider `O=c1c2ccccc2[se]n1-c1ccccc1`, for which the Potency result with CP252, in the assay on CP256, in the assay on CP260, in the assay on CP262, in the assay with CP266 and with CP268 was “inactive” throughout. Moreover, the Potency entry in the assay on CP269, in the assay with CP291, in the assay on CP297, with CP305, in the assay with CP315 and with CP325 was “inactive” throughout. Further, the Potency entry in the assay on CP329 was “inactive”.
With `C/C(=C\c1csc(C)n1)[C@@H]1C[C@@H]2O[C@]2(C)CCC[C@H](C)[C@H](O)[C@@H](C)C(=O)C(C)(C)[C@@H](O)CC(=O)O1`, the Potency in the assay with CP250 was 0.0071 µM (active); with CP252, 0.0035 µM (active); with CP256, 0.0022 µM (active); with CP260, 0.0022 µM (active); in the assay with CP265 it was 0.004 µM (active); in the assay on CP269 it was 0.0038 µM (active). Besides, the Potency in the assay on CP286 was 0.0018 µM (active); in the assay on CP291 it was 0.0021 µM (active); in the assay with CP297, 0.0043 µM (active); in the assay with CP315, 0.0024 µM (active); in the assay with CP325 it was 0.0027 µM (active); in the assay with CP329, 0.0034 µM (active). The Potency in the assay with CP335 is 0.0012 µM (active); in the assay on DFO2036, 0.0032 µM (active); in the assay on DIV14, 0.0034 µM (active); in the assay with DIV17 it was 0.0034 µM (active).
Turning to `CCCCCCCCCC(=O)O[C@H]1CC[C@H]2[C@@H]3CCC4=CC(=O)CC[C@]4(C)[C@H]3CC[C@]12C`, the Potency entry with CP250, in the assay with CP252, with CP256, in the assay with CP262, in the assay with CP265 and in the assay on CP266 was “inactive” each time. Moreover, the Potency entry in the assay with CP268, with CP269, in the assay with CP291, with CP297, in the assay on CP305 and in the assay with CP315 was “inactive” in each case. Also, the Potency result in the assay with CP325, in the assay with CP329, in the assay with DFO2036, with DIV14 and with DIV17 was “inactive” each time.
As to `C[C@]12CCC(=O)C[C@@H]1CC[C@@H]1[C@@H]2CC[C@]2(C)[C@@H](O)CC[C@@H]12`, the Potency entry in the assay with CP252, in the assay with CP256, in the assay with CP262, in the assay with CP265, with CP266 and in the assay on CP268 was “inactive” throughout. Also, the Potency entry with CP269, in the assay on CP286, in the assay on CP291, in the assay with CP297, in the assay with CP305 and in the assay with CP315 was “inactive” throughout. Further, the Potency entry in the assay on CP325, in the assay on CP329, in the assay with CP335, in the assay on DFO2036, with DIV14 and with DIV17 was “inactive” throughout.
On to `CCCN1CCCC2Cc3[nH]ncc3CC21` (stereo not given), for which the Potency result in the assay on CP250, in the assay on CP252, with CP256, in the assay on CP260, in the assay on CP265 and with CP286 was “inactive” each time. The Potency entry with DFO2036 was “inactive”.
With `Oc1cccc[c]1[Hg][Cl]`, the Potency is 12.6 µM (active) in the assay on CP252; 11.2 µM (active) in the assay with CP256; 5.62 µM (active) in the assay on CP260; 10 µM (active) in the assay with CP265; 9.53 µM (active) in the assay on CP266; 7.57 µM (active) in the assay on CP268. The Potency with CP269 was 4.26 µM (active); with CP286, 7.94 µM (active); in the assay with CP291 it was 10.7 µM (active); in the assay on CP297, 13.5 µM (active); in the assay with CP305, 6.01 µM (active); in the assay with CP325, 12 µM (active). Moreover, the Potency is 9.53 µM (active) in the assay with CP329, 5.62 µM (active) with DFO2036, 4.78 µM (active) with DIV14 and 5.36 µM (active) in the assay with DIV17.
For the compound `CC12NC(Cc3ccccc31)c1ccccc12` (stereo not given), the Potency entry in the assay on CP250, with CP262, with CP266, in the assay with CP268, in the assay with CP305 and with CP315 was “inactive” throughout. Besides, the Potency entry with CP325 was “inactive”. For the same compound, the Potency was 8.91 µM (active) in the assay with CP265 and 6.01 µM (active) in the assay on CP297.
